Experimental data from PubChem BioAssay.

test: basal S. cerevisiae growth modulation, no modifier, primary screen, OD600, strain BY4716, 24 h, basal condition (AID 1173); conditions: OD600, 24 h, higher = more signal, called active from +8 up or from −8 down

z-score, inactive:
O=C1NC(=O)C2C1C=CC(C(O)c1cc(C(F)(F)F)cc(C(F)(F)F)c1)N2Nc1ccccn1 (centres undefined) 0.885, C=C(/C(=C/C[C@H](OC(C)=O)c1ccccc1OCCO)c1cnc2ccccc2c1)C(C)C 0.323, COC(=O)[C@H](Cc1ccccc1)N1CC2=C[C@@H](C3CC3)n3c(=O)n(C)c(=O)n3[C@H]2[C@@H]1[C@@H](O)Cc1ccccc1 -1.18, CC(=O)n1cc(C(O)C2C=CC3C(=O)N(c4ccccc4)C(=O)C3N2Nc2ccc([N+](=O)[O-])cc2)c2ccccc21 (centres undefined) -0.199, CN1C=C(C(=O)OCCS(C)(=O)=O)C(C(=O)OCCS(C)(=O)=O)=CC(c2ccc(CO)cc2)=CC1C1CC1 (centres undefined) -1.68, COC(=O)[C@]1(CCC(=O)OC(C)(C)C)N=C(c2ccc(OCCCO)cc2)O[C@@H]1c1ccccc1CN=[N+]=[N-] 1.01, C=CCNC(=O)[C@@H]1[C@H]2C(=O)O[C@H](c3ccccc3)[C@H](c3ccccc3)N2[C@H](c2ccc(OCCO)cc2)[C@@]12C(=O)Nc1ccc(C#CCC(C(=O)OC)C(=O)OC)cc12 1.12, COC(=O)C(CC#Cc1ccc2c(c1)[C@]1(C(=O)N2)[C@H](c2ccc(OCCO)cc2)N2[C@H](c3ccccc3)[C@H](c3ccccc3)OC(=O)[C@H]2[C@@H]1C(=O)N1CCc2cc(OC)c(OC)cc2C1)C(=O)OC 2.53, NC(=O)N1C(=O)C2C(C1=O)C1C=C(c3ccc(CO)cc3)C2C(c2cccs2)N1Cc1cccc(OC(F)(F)F)c1 (centres undefined) -4.02
